Experimental data published in publication PMC7862700, “An all-to-all approach to the identification of sequence-specific readers for epigenetic DNA modifications on cytosine”.

Assays:
Test in all cases: DAPPL (digital affinity profiling via proximity ligation, sequencing); 10 mM Tris-HCl pH 7.5, 50 mM NaCl, 1 mM DTT, 4% glycerol, room temperature, 30 min; GST-TFs on glutathione beads, 16-mer random dsDNA library, 0.1% formaldehyde crosslink after washing; high values mean tight binding
FLI1 = target: T1, FLI1 (Homo sapiens, UniProt Q01543 1-452); settings: protein: recombinant; tags: N-terminal GST; dsDNA, one strand shown
T1 sequence: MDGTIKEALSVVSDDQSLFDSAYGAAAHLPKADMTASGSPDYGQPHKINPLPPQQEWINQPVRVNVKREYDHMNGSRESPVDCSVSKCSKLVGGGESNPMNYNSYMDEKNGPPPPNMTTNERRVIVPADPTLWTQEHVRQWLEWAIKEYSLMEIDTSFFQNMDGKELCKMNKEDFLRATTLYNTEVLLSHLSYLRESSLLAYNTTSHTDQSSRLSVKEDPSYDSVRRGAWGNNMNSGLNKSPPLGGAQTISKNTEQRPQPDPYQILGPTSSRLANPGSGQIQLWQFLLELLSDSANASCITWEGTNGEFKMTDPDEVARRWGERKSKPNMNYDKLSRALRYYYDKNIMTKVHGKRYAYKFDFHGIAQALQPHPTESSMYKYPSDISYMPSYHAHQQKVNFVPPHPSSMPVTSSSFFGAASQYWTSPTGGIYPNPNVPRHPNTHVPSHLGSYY
Method in brief: (§1)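 Human transcription factors carrying a GST fusion were produced in yeast, bound to glutathione beads, tagged with DNA barcodes and pooled together with a tag-only sample. Each pool was held with 200 nmole of a random double-stranded 16-mer DNA library in Tris/NaCl/DTT/glycerol buffer for 30 min at room temperature, then washed, crosslinked in 0.1% formaldehyde, proximity-ligated with BsaI/T4 ligase (1 h, 37 °C), PCR-amplified and sequenced on an Illumina NextSeq500. Binding signal is the read frequency of each hexamer for a given factor divided by its frequency in the tag-only sample.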

ELK1 = target: T2, ELK1 (Homo sapiens, UniProt P19419 1-428); settings: protein: recombinant; tags: N-terminal GST; dsDNA, one strand shown
T2 sequence: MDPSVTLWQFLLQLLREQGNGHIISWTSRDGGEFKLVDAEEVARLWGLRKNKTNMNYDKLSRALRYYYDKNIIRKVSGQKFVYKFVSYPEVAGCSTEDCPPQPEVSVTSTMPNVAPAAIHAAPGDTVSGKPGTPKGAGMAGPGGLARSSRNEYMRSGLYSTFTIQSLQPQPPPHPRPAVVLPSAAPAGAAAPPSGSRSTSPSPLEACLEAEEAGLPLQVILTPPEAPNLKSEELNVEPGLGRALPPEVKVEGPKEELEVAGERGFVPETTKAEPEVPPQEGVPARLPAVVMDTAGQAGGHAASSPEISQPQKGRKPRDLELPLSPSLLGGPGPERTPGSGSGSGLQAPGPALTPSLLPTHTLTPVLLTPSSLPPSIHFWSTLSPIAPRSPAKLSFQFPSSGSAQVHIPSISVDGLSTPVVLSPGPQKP
Method in brief: as §1

GABPA = target: T3, GABPA (Homo sapiens, UniProt Q06546 1-454); settings: protein: recombinant; tags: N-terminal GST; dsDNA, one strand shown
T3 sequence: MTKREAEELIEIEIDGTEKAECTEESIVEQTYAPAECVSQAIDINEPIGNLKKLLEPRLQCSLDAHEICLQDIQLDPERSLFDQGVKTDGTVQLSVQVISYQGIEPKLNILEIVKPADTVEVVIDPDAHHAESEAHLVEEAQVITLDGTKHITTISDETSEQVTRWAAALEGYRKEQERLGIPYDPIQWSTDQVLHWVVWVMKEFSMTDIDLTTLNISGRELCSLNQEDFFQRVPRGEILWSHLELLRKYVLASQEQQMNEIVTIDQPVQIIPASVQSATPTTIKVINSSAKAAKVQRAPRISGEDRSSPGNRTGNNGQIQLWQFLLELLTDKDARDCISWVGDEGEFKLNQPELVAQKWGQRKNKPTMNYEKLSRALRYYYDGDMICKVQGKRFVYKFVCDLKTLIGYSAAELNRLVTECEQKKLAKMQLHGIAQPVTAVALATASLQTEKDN
Method in brief: as §1

ERG = target: T4, ERG (Homo sapiens, UniProt P11308 1-479); settings: protein: recombinant; tags: N-terminal GST; dsDNA, one strand shown
T4 sequence: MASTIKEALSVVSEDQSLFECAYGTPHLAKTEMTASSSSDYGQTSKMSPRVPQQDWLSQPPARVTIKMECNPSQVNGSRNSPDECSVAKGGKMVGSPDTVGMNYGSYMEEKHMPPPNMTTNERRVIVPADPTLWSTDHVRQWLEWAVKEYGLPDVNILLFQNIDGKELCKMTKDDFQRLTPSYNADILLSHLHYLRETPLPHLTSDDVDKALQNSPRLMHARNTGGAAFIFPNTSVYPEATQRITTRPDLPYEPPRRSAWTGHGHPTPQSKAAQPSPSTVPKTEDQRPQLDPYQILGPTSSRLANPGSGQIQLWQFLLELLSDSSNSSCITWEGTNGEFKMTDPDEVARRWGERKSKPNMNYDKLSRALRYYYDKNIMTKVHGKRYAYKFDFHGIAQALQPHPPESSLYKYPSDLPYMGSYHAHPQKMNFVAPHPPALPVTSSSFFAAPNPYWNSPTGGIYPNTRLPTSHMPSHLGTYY
Method in brief: as §1

ELF1 = ELF1 (Homo sapiens, UniProt P32519 1-619); settings: protein: recombinant; tags: N-terminal GST; dsDNA, one strand shown
Sequence of ELF1 (P32519 whole entry): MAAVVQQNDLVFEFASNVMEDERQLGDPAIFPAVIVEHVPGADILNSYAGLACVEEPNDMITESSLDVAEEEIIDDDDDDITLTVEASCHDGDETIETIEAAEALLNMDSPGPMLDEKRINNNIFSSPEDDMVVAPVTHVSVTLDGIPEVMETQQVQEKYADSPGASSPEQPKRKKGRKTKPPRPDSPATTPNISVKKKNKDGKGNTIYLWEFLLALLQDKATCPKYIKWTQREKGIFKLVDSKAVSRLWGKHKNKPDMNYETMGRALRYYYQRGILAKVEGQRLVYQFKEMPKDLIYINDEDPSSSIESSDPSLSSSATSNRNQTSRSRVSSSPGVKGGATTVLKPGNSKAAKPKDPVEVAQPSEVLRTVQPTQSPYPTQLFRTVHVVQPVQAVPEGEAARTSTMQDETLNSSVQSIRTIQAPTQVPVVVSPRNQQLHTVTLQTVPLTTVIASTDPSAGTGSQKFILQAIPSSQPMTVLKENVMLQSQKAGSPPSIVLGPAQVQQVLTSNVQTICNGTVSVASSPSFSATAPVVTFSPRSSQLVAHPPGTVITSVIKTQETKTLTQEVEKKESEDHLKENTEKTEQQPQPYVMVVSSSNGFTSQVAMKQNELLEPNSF
Method in brief: as §1

EHF = target: T5, EHF (Homo sapiens, UniProt Q9NZC4 1-300); settings: protein: recombinant; tags: N-terminal GST; dsDNA, one strand shown
T5 sequence: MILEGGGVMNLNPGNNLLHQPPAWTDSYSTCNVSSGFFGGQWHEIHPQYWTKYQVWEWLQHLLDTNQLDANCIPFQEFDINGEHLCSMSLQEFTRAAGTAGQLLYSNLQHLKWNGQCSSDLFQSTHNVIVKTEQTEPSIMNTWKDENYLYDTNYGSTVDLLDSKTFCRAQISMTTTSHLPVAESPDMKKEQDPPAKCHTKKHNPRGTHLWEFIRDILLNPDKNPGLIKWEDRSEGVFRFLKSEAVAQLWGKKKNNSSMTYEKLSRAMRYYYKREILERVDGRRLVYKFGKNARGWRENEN
Method in brief: as §1

SPI1 = SPI1 (Homo sapiens, UniProt P17947 1-270); settings: protein: recombinant; tags: N-terminal GST; dsDNA, one strand shown
Method in brief: as §1

SPIB = SPIB (Homo sapiens, UniProt Q01892 1-262); settings: protein: recombinant; tags: N-terminal GST; dsDNA, one strand shown
Sequence of SPIB (Q01892 whole entry): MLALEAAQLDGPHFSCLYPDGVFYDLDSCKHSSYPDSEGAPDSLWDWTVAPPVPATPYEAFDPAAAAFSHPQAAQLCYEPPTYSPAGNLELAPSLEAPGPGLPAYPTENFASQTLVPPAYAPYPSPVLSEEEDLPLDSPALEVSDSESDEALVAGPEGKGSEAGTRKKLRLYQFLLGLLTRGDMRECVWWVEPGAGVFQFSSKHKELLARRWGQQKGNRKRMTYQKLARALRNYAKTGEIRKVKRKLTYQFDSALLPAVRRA
Method in brief: as §1

ELK3 = target: T6, ELK3 (Homo sapiens, UniProt P41970 1-407); settings: protein: recombinant; tags: N-terminal GST; dsDNA, one strand shown
T6 sequence: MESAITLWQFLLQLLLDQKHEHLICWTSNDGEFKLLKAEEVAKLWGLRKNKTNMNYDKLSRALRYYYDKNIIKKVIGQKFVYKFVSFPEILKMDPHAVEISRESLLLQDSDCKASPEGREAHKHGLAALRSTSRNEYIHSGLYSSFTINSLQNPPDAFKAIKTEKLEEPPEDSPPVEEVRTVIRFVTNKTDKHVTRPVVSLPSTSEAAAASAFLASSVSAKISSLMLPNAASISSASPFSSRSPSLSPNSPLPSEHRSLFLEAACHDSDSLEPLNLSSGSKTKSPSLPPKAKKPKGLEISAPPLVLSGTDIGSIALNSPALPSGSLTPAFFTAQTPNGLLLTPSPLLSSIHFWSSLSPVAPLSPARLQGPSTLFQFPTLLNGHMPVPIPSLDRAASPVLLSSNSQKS
Method in brief: as §1

FEV = target: T7, FEV (Homo sapiens, UniProt Q99581 1-238); settings: protein: recombinant; tags: N-terminal GST; dsDNA, one strand shown
T7 sequence: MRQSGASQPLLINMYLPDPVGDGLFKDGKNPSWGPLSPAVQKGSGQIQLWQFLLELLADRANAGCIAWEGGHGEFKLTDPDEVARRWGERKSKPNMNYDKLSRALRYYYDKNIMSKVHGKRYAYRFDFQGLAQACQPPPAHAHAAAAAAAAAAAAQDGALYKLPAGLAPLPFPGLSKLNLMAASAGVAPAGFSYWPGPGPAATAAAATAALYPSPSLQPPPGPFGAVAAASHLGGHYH
Method in brief: as §1

ETV5 = ETV5 (Homo sapiens, UniProt P41161 1-510); settings: protein: recombinant; tags: N-terminal GST; dsDNA, one strand shown
Sequence of ETV5 (P41161 whole entry): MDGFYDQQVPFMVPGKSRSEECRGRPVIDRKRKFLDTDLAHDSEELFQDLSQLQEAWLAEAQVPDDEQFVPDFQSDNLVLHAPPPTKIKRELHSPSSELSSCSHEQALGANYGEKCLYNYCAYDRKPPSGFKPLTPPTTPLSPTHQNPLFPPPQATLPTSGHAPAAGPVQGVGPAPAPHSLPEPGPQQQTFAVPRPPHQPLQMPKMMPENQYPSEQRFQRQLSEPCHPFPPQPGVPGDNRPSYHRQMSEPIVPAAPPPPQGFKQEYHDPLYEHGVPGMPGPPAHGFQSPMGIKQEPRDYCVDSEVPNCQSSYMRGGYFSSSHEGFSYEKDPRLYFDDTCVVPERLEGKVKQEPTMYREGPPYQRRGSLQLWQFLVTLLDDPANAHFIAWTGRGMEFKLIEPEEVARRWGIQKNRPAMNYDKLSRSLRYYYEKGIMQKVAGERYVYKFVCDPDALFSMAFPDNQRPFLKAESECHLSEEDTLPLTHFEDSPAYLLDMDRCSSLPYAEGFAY
Method in brief: as §1

HSF1 = HSF1 (Homo sapiens, UniProt Q00613 1-529); settings: protein: recombinant; tags: N-terminal GST; chain copies: 3; dsDNA, one strand shown
Sequence of HSF1 (Q00613 whole entry): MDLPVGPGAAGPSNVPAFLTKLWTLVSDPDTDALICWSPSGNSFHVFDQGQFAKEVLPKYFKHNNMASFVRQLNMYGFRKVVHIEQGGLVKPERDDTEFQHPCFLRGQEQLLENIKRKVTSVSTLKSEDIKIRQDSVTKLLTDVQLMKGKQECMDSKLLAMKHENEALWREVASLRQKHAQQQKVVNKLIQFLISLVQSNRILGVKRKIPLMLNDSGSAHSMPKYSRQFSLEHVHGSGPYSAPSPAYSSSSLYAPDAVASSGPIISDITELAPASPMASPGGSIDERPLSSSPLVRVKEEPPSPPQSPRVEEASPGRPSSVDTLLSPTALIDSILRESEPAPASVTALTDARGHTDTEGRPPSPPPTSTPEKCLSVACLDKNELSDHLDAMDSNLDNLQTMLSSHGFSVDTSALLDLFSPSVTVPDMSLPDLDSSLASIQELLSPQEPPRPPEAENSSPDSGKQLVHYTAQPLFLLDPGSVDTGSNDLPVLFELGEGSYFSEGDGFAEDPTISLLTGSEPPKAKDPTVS
Method in brief: as §1

SPIC = target: T8, SPIC (Homo sapiens, UniProt Q8N5J4 1-248); settings: protein: recombinant; tags: N-terminal GST; dsDNA, one strand shown
T8 sequence: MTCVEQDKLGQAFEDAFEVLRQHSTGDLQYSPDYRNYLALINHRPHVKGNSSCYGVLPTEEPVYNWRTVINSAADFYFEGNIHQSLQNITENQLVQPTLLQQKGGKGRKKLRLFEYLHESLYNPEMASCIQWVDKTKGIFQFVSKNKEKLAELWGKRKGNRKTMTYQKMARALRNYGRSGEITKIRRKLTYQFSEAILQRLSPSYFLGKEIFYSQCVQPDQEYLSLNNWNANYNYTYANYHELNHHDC
Method in brief: as §1

ELF4 = ELF4 (Homo sapiens, UniProt Q99607 1-663); settings: protein: recombinant; tags: N-terminal GST; dsDNA, one strand shown
Sequence of ELF4 (Q99607 whole entry): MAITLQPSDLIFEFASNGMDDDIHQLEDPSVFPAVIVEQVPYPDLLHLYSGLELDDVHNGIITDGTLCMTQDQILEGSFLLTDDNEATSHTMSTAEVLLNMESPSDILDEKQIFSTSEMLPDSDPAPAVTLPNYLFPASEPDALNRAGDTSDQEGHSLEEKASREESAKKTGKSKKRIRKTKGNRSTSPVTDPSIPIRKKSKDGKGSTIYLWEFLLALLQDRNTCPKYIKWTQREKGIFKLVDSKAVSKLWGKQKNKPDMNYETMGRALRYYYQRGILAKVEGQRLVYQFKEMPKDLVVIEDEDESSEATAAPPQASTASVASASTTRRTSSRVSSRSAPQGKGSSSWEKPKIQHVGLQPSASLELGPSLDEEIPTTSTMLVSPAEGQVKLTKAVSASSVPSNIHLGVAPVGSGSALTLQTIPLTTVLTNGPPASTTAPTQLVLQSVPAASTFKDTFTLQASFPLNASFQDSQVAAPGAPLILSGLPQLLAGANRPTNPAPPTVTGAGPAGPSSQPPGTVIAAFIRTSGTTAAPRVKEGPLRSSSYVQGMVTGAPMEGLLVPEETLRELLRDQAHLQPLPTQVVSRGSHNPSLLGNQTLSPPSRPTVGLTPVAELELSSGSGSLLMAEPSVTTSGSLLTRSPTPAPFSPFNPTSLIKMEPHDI
Method in brief: as §1

ELK4 = target: T9, ELK4 (Homo sapiens, UniProt P28324-2 1-405); settings: protein: recombinant; tags: N-terminal GST; dsDNA, one strand shown
T9 sequence: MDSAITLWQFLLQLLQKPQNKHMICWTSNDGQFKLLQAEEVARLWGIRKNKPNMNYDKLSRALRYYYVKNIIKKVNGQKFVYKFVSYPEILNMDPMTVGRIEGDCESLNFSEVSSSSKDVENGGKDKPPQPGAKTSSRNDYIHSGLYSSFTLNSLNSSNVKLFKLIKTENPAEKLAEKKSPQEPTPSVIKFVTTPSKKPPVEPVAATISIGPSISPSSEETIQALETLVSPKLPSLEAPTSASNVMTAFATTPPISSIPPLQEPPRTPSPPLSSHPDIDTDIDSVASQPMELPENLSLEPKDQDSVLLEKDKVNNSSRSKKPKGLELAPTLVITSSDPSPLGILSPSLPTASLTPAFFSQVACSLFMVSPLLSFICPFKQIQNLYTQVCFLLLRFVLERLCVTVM
Method in brief: as §1

ETV2 = target: T10, ETV2 (Homo sapiens, UniProt O00321 1-342); settings: protein: recombinant; tags: N-terminal GST; dsDNA, one strand shown
T10 sequence: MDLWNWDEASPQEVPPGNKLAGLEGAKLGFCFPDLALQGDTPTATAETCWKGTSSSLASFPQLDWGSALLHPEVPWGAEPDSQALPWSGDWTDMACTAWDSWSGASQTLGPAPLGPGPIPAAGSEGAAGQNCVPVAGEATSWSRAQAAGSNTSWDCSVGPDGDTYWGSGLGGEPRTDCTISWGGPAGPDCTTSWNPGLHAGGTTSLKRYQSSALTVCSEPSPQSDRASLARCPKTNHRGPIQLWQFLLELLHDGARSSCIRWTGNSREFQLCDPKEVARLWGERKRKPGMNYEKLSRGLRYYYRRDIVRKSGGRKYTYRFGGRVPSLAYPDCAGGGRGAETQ
Method in brief: as §1

ELF3 = target: T11, ELF3 (Homo sapiens, UniProt P78545 1-371); settings: protein: recombinant; tags: N-terminal GST; dsDNA, one strand shown
T11 sequence: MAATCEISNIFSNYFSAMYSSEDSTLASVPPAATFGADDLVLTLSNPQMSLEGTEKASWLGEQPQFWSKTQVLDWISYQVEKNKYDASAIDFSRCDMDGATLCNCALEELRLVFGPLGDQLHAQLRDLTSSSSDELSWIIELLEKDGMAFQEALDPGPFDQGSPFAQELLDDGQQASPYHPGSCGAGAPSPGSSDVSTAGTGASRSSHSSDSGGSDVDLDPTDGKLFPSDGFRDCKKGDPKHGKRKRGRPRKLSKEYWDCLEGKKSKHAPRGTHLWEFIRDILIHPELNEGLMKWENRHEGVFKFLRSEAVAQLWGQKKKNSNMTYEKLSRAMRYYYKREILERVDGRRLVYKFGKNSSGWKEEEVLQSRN
Method in brief: as §1

CRX = CRX (Homo sapiens, UniProt O43186 1-299); settings: protein: recombinant; tags: N-terminal GST; dsDNA, one strand shown
Sequence of CRX (O43186 whole entry): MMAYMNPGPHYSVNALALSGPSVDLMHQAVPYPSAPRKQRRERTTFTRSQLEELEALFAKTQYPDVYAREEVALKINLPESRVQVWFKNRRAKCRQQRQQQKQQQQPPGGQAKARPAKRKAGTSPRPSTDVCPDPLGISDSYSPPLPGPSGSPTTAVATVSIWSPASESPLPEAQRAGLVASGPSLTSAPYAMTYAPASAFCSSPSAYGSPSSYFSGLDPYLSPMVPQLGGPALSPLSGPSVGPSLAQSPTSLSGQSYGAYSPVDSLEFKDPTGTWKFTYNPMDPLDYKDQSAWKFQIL
Method in brief: as §1

ETV1 = ETV1 (Homo sapiens, UniProt P50549 1-477); settings: protein: recombinant; tags: N-terminal GST; dsDNA, one strand shown
Sequence of ETV1 (P50549 whole entry): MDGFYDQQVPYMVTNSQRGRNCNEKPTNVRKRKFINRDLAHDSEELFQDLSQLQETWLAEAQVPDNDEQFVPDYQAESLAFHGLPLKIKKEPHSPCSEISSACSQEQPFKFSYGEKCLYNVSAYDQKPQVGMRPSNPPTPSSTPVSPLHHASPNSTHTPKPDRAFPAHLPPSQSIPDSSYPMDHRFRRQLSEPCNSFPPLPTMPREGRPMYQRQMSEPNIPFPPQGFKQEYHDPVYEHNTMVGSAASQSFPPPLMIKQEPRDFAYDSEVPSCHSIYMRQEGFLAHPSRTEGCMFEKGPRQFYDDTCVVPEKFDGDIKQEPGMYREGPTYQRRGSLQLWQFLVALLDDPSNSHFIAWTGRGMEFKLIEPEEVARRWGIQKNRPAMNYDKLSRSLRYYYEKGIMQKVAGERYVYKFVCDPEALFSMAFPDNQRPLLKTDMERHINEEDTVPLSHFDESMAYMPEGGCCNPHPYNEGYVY
Method in brief: as §1

GTTACT
binding signal (FLI1): 1.25 fold enrichment (6-mer frequency, TF over GST control)
binding signal (ELK1): 1.28 fold enrichment (6-mer frequency, TF over GST control)
binding signal (GABPA): 1.13 fold enrichment (6-mer frequency, TF over GST control)
binding signal (ERG): 1.33 fold enrichment (6-mer frequency, TF over GST control)
binding signal (ELF1): 1.22 fold enrichment (6-mer frequency, TF over GST control)
binding signal (EHF): 1.37 fold enrichment (6-mer frequency, TF over GST control)
binding signal (SPI1): 1.3 fold enrichment (6-mer frequency, TF over GST control)
binding signal (SPIB): 1.23 fold enrichment (6-mer frequency, TF over GST control)
binding signal (ELK3): 1.31 fold enrichment (6-mer frequency, TF over GST control)
binding signal (FEV): 1.17 fold enrichment (6-mer frequency, TF over GST control)
binding signal (ETV5): 1.28 fold enrichment (6-mer frequency, TF over GST control)
binding signal (HSF1): 1.03 fold enrichment (6-mer frequency, TF over GST control)
binding signal (SPIC): 1.31 fold enrichment (6-mer frequency, TF over GST control)
binding signal (ELF4): 1.18 fold enrichment (6-mer frequency, TF over GST control)
binding signal (ELK4): 1.09 fold enrichment (6-mer frequency, TF over GST control)
binding signal (ETV2): 1.19 fold enrichment (6-mer frequency, TF over GST control)
binding signal (ELF3): 1.4 fold enrichment (6-mer frequency, TF over GST control)
binding signal (CRX): 1.03 fold enrichment (6-mer frequency, TF over GST control)
binding signal (ETV1): 1.17 fold enrichment (6-mer frequency, TF over GST control)
